This note sets out measurements from PubChem BioAssay.

Test [1] can be described thus: liver-stage malaria parasite growth inhibition, primary screen, cell-based, HepG2, luciferase luminescence, HepG2 viability (AID 624349; in the data active = parasite load remaining mostly below about 12%, no sharp cut-off; inactive = mostly above about 10%;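 also: 100% = mean of DMSO negative control wells on the same plate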). Particulars: P. berghei liver stage in HepG2, luciferase luminescence, concentration not given here; parasite load remaining: stronger effect = lower value; viability: measured here: HepG2 viability without parasites.
The nature of test [2]: Cy5 fluorescence interference with SSB-bound oligo, artefact control for HCV NS3 helicase inhibitor project, biochemical, NIH Clinical Collection, E. coli SSB (AID 743268).
In test [3] the test system is Hepatitis C virus NS3 helicase. Description: HCV NS3 helicase inhibitors, primary screen, biochemical, fluorescence polarization, NIH Clinical Collection (AID 743270). The following applies: NS3 helicase binding to Cy5-dT15 DNA, stronger effect = higher value, concentration not given here.
In test [4] the target is Single-stranded DNA-binding protein (Escherichia coli (strain K12)) (UniProt P0AGE0). Description: E. coli SSB displacement from DNA, counter-screen for HCV NS3 helicase inhibitor project, biochemical, fluorescence polarization, NIH Clinical Collection (AID 743271; in the data active = inhibition above about 28%). Particulars: stronger effect = higher value, concentration not given here.
The nature of test [5]: fluorescence interference in NS3h assay format, artefact control for HCV NS3 helicase inhibitor project, biochemical, NIH Clinical Collection (AID 743272).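 Also: HCV NS3 helicase with a Cy5 labelled single stranded DNA probe.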 The following applies: fluorescence interference counterscreen, stronger effect = lower value.
Test [6] relates to Neuropilin-2 / VEGF-C interaction (human). Description: inhibitors of NRP2–VEGF-C binding, biochemical, microplate binding format, z-score (AID 743281). Particulars: microplate NRP2/VEGF-C binding assay; stronger effect = lower value.
Test [7] in a line: stimulators of nuclear beta-catenin in C2C12, primary screen, imaging, WNT3A-conditioned medium, mouse C2C12, NPC library (AID 1117326; in the data active = nuclear beta-catenin stimulation mostly above about 4.2%, no sharp cut-off; inactive = mostly below about 10%). The following applies: stronger effect = higher value.
Test [8] can be described thus: stimulators of insulin release from INS-1E, primary screen, cell-based, 5 mM glucose, NPC library (AID 1117329;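 active = compound raises insulin release from rat beta cells at 5 mM glucose, no numeric limit stated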). The following applies: rat INS-1E insulin secretion, at 10 µM, stronger effect = higher value.
Test [9] in a line: growth inhibition of GSK3B-pretreated HCT116 cells – cell-based, CellTiter-Glo, 0.2 to 20 µM (AID 1117336;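 active = compounds lowering colon cancer cell viability after pretreatment blocking the GSK3B kinase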). The following applies: HCT116 viability after GSK3B inhibitor, at 20 µM, stronger effect = higher value.
Test [10] can be described thus: inhibition of endothelial tube formation, primary screen, imaging, VEGF stimulated, CD31 staining, tube area, NPC library (AID 1117340;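 active = compound that reduces growth-factor-driven endothelial tube area in a mixed cell culture, no cutoff stated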). Particulars: VEGF-stimulated ADSC/ECFC co-culture, at 10 µM, stronger effect = higher value.
Test [11] is described as follows: glucagon-like peptide 1 release enhancers, primary assay, NCI-H716 cell line, NPC library (AID 1117341;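 active = compound raises GLP1 secretion from the human gut endocrine cells, with no numeric limit stated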). Particulars: NCI-H716 cells, at 10 µM, stronger effect = higher value.
Test [12] can be described thus: HCT116 colon cancer cell growth inhibition, primary screen, CellTiter-Glo luminescence, NPC library (AID 1117342;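 active = compounds that lower survival of HCT116 colon cancer cells in the luminescence readout, no numeric limit stated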). The following applies: at 20 µM (top of the series).
Test [13] can be described thus: CellTiter-Glo luminescent readout of SW480 viability loss, NPC library primary (AID 1117343;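 active = compounds that lower viability of the colon cancer cells in the luminescence readout, with no numeric limit stated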). The following applies: CellTiter-Glo luminescence; at 20 µM (top of the series).
A short description of test [14]: decreased DLD-1 cellular survival, CellTiter-Glo luminescent readout, NPC compound collection, primary HTS (AID 1117346;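 active = compounds that lower survival of DLD-1 colon cancer cells in the luminescence readout, no cutoff given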). Particulars: DLD-1 viability, CellTiter-Glo luminescence; at 20 µM (top of the series).

Where “and” joins values, the source holds several entries; their conditions need not be identical. Equal entries are not always repeated. Calls of active or inactive are those of the source. Unless noted, no rule for the calls is given here.

In the case of `O=c1[nH]cnc2c1ncn2[C@H]1CC[C@@H](CO)O1`, the parasite load remaining in test [1] was 41.8% (inactive) and 84.4% (inactive) and 65.2% (inactive). For the same molecule, the viability in test [1] was 46.9% and 69.4% and 110%. For the same molecule, the fluorescence ratio in [2] was 1.06 (inactive); in [5], 1.01 (inactive). The inhibition was 1.19% (inactive) in test [3] and 0.67% (inactive) in [4]. Moreover, the result in test [6] was inactive. Besides, the nuclear beta-catenin stimulation is -2.1% (inactive) in [7] (at 10 µM) and -0.4% in [7] (stimulation, at 2 µM). In addition, the insulin secretion stimulation in [8] was 3.9% (inactive). Further, the viability decrease in [9] is -9% (inactive). In addition, the tube area decrease in [10] is -4.4% (inactive). In addition, the GLP1 secretion stimulation in test [11] was 3.6% (inactive). For the same molecule, in test [12], the inhibition of viability was -3.4% (inactive). In addition, the viability decrease (inhibition) is -7.8% (inactive) in test [13] and -6.1% (inactive) in test [14].

On to `COc1cc(C)nc(-n2nc(C)cc2OC)n1`, for which the parasite load remaining in test [1] is 32% (inactive) and 118% (inactive) and 64.4% (inactive). Also, in test [1], the viability is 46.8% and 89.6% and 75.3%. Besides, the values for the fluorescence ratio in test [2] and in test [5] were 0.95 (inactive) and 0.88 (inactive), respectively. Further, the inhibition in [3] is -0.22% (inactive); in test [4], 5.91% (inactive). Further, the z-score in test [6] is -0.659 (inactive). Also, the nuclear beta-catenin stimulation in test [7] (at 10 µM) is -1.3% (inactive); in test [7] (stimulation, at 2 µM), -0.3%. Moreover, the insulin secretion stimulation in [8] was 2.5% (inactive). The viability decrease in test [9] is -5% (inactive). In test [10], the tube area decrease was 24.2% (inactive). Besides, in test [11], the GLP1 secretion stimulation was -5.7% (inactive). Further, the inhibition of viability in test [12] is -10.1% (inactive). The viability decrease (inhibition) in test [13] was 1.8% (inactive); in [14] it was -17.2% (inactive).

In the case of `CC(C)c1nc(CN(C)C(=O)N[C@H](C(=O)N[C@@H](Cc2ccccc2)C[C@H](O)[C@H](Cc2ccccc2)NC(=O)OCc2cncs2)C(C)C)cs1`, in [1], the parasite load remaining was 53.8% (inactive). The viability in test [1] came out at 79.2%. Further, the figures for the fluorescence ratio in [2] and in test [5] were 1.03 (inactive) and 0.89 (inactive), respectively. The inhibition is 3.56% (inactive) in test [3] and 9.91% (inactive) in test [4]. For the same molecule, in test [6], the z-score is 0.723 (inactive). The nuclear beta-catenin stimulation was 7.7% (inactive) in [7] (at 10 µM) and 5.1% in test [7] (stimulation, at 2 µM). Besides, in [8], the insulin secretion stimulation was 0.2% (inactive). In addition, in test [9], the viability decrease is 33.5% (inactive). Besides, the tube area decrease in [10] is -13.5% (inactive). The GLP1 secretion stimulation in test [11] was -0.8% (inactive). Moreover, the inhibition of viability in [12] was 67.7% (active). The figures for the viability decrease (inhibition) in test [13] and in test [14] were 4.9% (inactive) and 19.4% (inactive), respectively.

Regarding `CNCCCCOc1ccccc1Cc1ccccc1`, the parasite load remaining in test [1] was 22.1% (inactive). Further, in [1], the viability came out at 54.6%. For the same molecule, the results for the fluorescence ratio in test [2] and in test [5] were 1 (inactive) and 0.96 (inactive), respectively. Moreover, the inhibition in [3] is -4.36% (inactive); in test [4] it was -0.87% (inactive). Further, in test [6], the z-score was -0.524 (inactive). Also, the nuclear beta-catenin stimulation in [7] (at 10 µM) is 1.7% (inactive); in test [7] (stimulation, at 2 µM) it was 1.6%. Further, the insulin secretion stimulation in test [8] was 19.5% (inactive). The viability decrease in [9] was 82.8% (active). Further, the tube area decrease in test [10] is 41% (active). The GLP1 secretion stimulation in test [11] is 7.5% (inactive). Further, the inhibition of viability in test [12] is 95.4% (active). In addition, the values for the viability decrease (inhibition) in test [13] and in [14] were 85.7% (active) and 50.3% (active), respectively.

Consider `Nc1ccc(O)c(C(=O)O)c1`, for which the parasite load remaining in test [1] is 86.6% (inactive) and 106% (inactive) and 16.7% (inactive). Also, the viability in test [1] is 71.9% and 101% and 72%. The fluorescence ratio in test [2] and in [5] was 0.94 (inactive) throughout. Further, the values for the inhibition in [3] and in [4] were 3.56% (inactive) and 2.21% (inactive), respectively. Further, the z-score in [6] was -0.236 (inactive). Besides, the nuclear beta-catenin stimulation in [7] (at 10 µM) is 2% (inactive); in test [7] (stimulation, at 2 µM) it was 0.6%. Further, in test [8], the insulin secretion stimulation was -1.5% (inactive). In addition, the viability decrease in [9] was 2.55% (inactive). For the same molecule, the tube area decrease in [10] is -5.5% (inactive). The GLP1 secretion stimulation in test [11] is -4.4% (inactive). Besides, the inhibition of viability in test [12] was 6.8% (inactive). Further, the viability decrease (inhibition) in test [13] is 22.9% (inactive); in test [14], 20.4% (inactive).

Regarding `COCc1c(C(C)C)nc(C(C)C)c(/C=C/[C@@H](O)C[C@@H](O)CC(=O)O)c1-c1ccc(F)cc1`, in test [1], the parasite load remaining is 149% (inactive) and 309% (inactive). In addition, the viability in test [1] was 53.2% and 109%. Besides, the fluorescence ratio in test [2] was 1.03 (inactive); in [5], 0.99 (inactive). Further, the inhibition in [3] is -4.36% (inactive); in [4] it was -2.41% (inactive). For the same molecule, the z-score in [6] was -0.18 (inactive). In addition, the nuclear beta-catenin stimulation in test [7] (at 10 µM) is 18.8% (active); in test [7] (stimulation, at 2 µM), 44.8%. Further, the insulin secretion stimulation in test [8] was -0.8% (inactive). Moreover, the viability decrease in test [9] is 107% (active). For the same molecule, the tube area decrease in [10] is 107% (active). The GLP1 secretion stimulation in test [11] is 3.1% (inactive). For the same molecule, the inhibition of viability in test [12] was 112% (active). Besides, the viability decrease (inhibition) in test [13] was 151% (active); in test [14], 98.6% (active).

Turning to `O=C1Nc2ccc(Cl)cc2[C@@](C#CC2CC2)(C(F)(F)F)O1`, the parasite load remaining in test [1] was 46.6% (inactive) and 8.97% (inactive). Also, in test [1], the viability was 69% and 64.5%. Moreover, the fluorescence ratio in [2] and in [5] was 0.99 (inactive) throughout. Moreover, the inhibition is 5.15% (inactive) in test [3] and 6.06% (inactive) in test [4]. The z-score in test [6] is 0.939 (inactive). The nuclear beta-catenin stimulation in test [7] (at 10 µM) is -0.8% (inactive); in [7] (stimulation, at 2 µM), 3.6%. In addition, the insulin secretion stimulation in test [8] was 11.3% (inactive). Further, in [9], the viability decrease is 86.5% (active). In addition, in test [10], the tube area decrease is -16% (inactive). Also, the GLP1 secretion stimulation in test [11] was 21% (active). Further, in test [12], the inhibition of viability is 87.9% (active). Moreover, the viability decrease (inhibition) in test [13] is 114% (active); in test [14], 49.4% (inactive).

As to `COc1cc(C(=O)NC2CCCNC2)cc(OC)c1OC` (centres undefined), the parasite load remaining in test [1] is 134% (inactive). Further, the viability in [1] was 80.6%. The fluorescence ratio was 1 (inactive) in [2] and 0.98 (inactive) in test [5]. For the same molecule, the values for the inhibition in test [3] and in test [4] were 2.77% (inactive) and 2.98% (inactive), respectively. Further, in [6], the z-score is -0.315 (inactive). Further, the nuclear beta-catenin stimulation in [7] (at 10 µM) is 22.4% (inactive); in test [7] (stimulation, at 2 µM) it was 2.8%. The insulin secretion stimulation in test [8] was 1.6% (inactive). The viability decrease in [9] was -5.2% (inactive). Also, the tube area decrease in [10] was 0.1% (inactive). Further, the GLP1 secretion stimulation in test [11] is 3.3% (inactive). In addition, the inhibition of viability in [12] is 0.8% (inactive). Besides, the viability decrease (inhibition) in test [13] is 37.5% (inactive); in test [14], 15.8% (inactive).

For the molecule `O=C1CCc2ccc(OCCCCN3CCN(c4cccc(Cl)c4Cl)CC3)cc2N1`, the parasite load remaining in test [1] was 37.5% (inactive) and 20.9% (inactive) and 45.9% (inactive). In test [1], the viability is 98.8% and 60.3% and 100%. Further, the fluorescence ratio in test [2] is 1 (inactive); in test [5] it was 1.02 (inactive). Further, the inhibition in [3] was 1.98% (inactive); in test [4], 4.52% (inactive). Moreover, the z-score in test [6] was 1.76 (inactive). Moreover, the nuclear beta-catenin stimulation in test [7] (at 10 µM) is 2.8% (inactive); in [7] (stimulation, at 2 µM), 0.4%. In addition, the insulin secretion stimulation in [8] was 3.7% (inactive). Further, the viability decrease in test [9] is 95% (active). Further, the tube area decrease in test [10] was 3.8% (inactive). Further, the GLP1 secretion stimulation in test [11] is 10.2% (inactive). In addition, the inhibition of viability in test [12] is 99.4% (active). In addition, the viability decrease (inhibition) was 112% (active) in [13] and 89.5% (active) in test [14].
